Measurements reported in PubChem BioAssay (Tox21).
Several values for one entry are separate records, joined by “and”; a condition that tells them apart may be missing. Equal values may be shown once. Inconclusive results are not listed. Where a call stands in place of a potency, no number is given. Some structures have more than one record in an assay (separate samples or runs), and their calls can disagree. Activity calls are given as the source filed them. Calls follow the shape of the dose curve; as a rule, active = well fitted cell-killing curve with a large enough effect in the repeat runs; inconclusive = weak or mixed curves, or effect the other way; inactive = flat fitted curve, though single readings scatter.
Potency is read from the fitted curve at half-maximal effect.

Experiment: qHTS RealTime-Glo MT Cell Viability Assay in HEK293 cells - 32 hour (AID 1224868); also: nearly all actives have a fitted effect of over 50% in size
Conditions: RealTime-Glo luminescence; series mostly up to 76.8 µM
Text: National Center for Advancing Translational Sciences [NCATS]
NIH Chemical Genomics Center [NCGC]
U.S. Environmental Protection Agency [EPA]
National Institutes of Environmental Health Sciences [NIEHS]
National Toxicology Program [NTP]
U.S. Food and Drug Administration [FDA]
Measure of cell viability is critical in the cell-base assay. Analysis of cell viability is necessary for the characterization of cell responses to cytotoxic drugs and environmental stress. A RealTime-Glo MT Cell Viability Assay to monitor cell viability in real time of continues cell culture during 40 hours of compound treatment was used to screen Tox21 10K library compounds in Hek293 cells. The RealTime-Glo MT Cell Viability Assay is a nonlytic, homogeneous, bioluminescent method to measure cell viability in real time using a simple, plate-based method. The assay involves adding NanoLuc luciferase and a cell-permeant prosubstrate to cells in culture. Viable cells reduce the proprietary prosubstrate to generate a substrate for NanoLuc luciferase. This substrate diffuses from cells into the surrounding culture medium, where it is rapidly used by the NanoLuc Enzyme to produce a luminescent signal. The signal correlates with the number of viable cells, making the assay well suited for cytotoxicity studies.
Tox21 Assay Protocol Summary:
The mixture of Hek293 cell suspension and reagents were dispensed at 600cells/6 ul/well in 1536-well tissue culture treated black solid bottom plates using a Multidrop dispenser. After the assay plates were incubated at a 37 C/5% CO2 incubator for 5 hours, 23 nL of compounds dissolved in DMSO, positive and negative controls was transferred to the assay plate by a pintool work station. The plates were incubated at 37 C for 40 hours. The luminescence intensity were measured at 0h, 8h, 16h, 24h, 32h and 40h time points using ViewLux plate reader during compound treatment.
For CCC(C)Cl (stereo not given), the Potency was “inactive”.
For CC(C)CCON=O, the Potency was “inactive”.
With Cc1ncc(C[n+]2csc(CCO)c2C)c(N)n1 the Potency was “inactive”.
With CCCCCCCCCCCCN(C)C the Potency was “inactive”.
In the case of CCCCCCCCCCCCN=C(N)N, the Potency was 1.2 µM (active).
With CCC1CCC(=O)O1 (stereo not given) the Potency was “inactive”.
In the case of C=CCOCC1CO1 (stereo not given), the Potency was “inactive”.
In the case of CC(O)CN1CCN(CC(=O)[O-])CCN(CC(=O)[O-])CCN(CC(=O)[O-])CC1.[Gd+3] (stereo not given), the Potency was “inactive”.
With CN1C[C@H](C(=O)N[C@]2(C)O[C@@]3(O)[C@@H]4CCCN4C(=O)[C@H](Cc4ccccc4)N3C2=O)C=C2c3cccc4[nH]cc(c34)C[C@H]21 the Potency was 27.7 µM (active) and inactive.
With CNC(=O)Oc1cccc(N=CN(C)C)c1 the Potency was “inactive”.
With Cc1ccc(N)c(C)c1 the Potency was “inactive”.
For O=C(Cl)OCCOCCOC(=O)Cl, the Potency was “inactive”.
In the case of CC[N+]1(C)CCCC(OC(=O)C(O)(c2ccccc2)c2ccccc2)C1 (stereo not given), the Potency was “inactive”.
For Clc1ccccc1, the Potency was “inactive”.
For O=P(OCC(Br)CBr)(OCC(Br)CBr)OCC(Br)CBr (stereo not given), the Potency was 27.9 µM (active).
In the case of CC[N+]1(CCOC(=O)C(O)(c2ccccc2)c2ccccc2)CCCCC1, the Potency was “inactive”.
In the case of CC1(C)CC(=O)CC(C)(C)N1[O], the Potency was “inactive”.
With C[CH2][Hg][S]c1ccccc1C(=O)O the Potency was 977 nM (active) and 1.07 µM (active).
In the case of CCNC(=O)NC(=O)/C(C#N)=N/OC, the Potency was “inactive”.
In the case of CCCCC(CC)CO[N+](=O)[O-] (stereo not given), the Potency was “inactive”.
In the case of Nc1cccc2ccccc12, the Potency was “inactive”.
In the case of CC(C)(C)NCC(O)c1cc(Cl)c(N)c(C(F)(F)F)c1 (stereo not given), the Potency was “inactive”.
With CCC(C)(C)c1ccc(O)c(C(C)(C)CC)c1 the Potency was 48.5 µM (active) and inactive.
With O=C1NC(=O)C(=O)C(=O)N1 the Potency was “inactive”.
In the case of O=[N+]([O-])O[C@H]1CO[C@H]2[C@@H]1OC[C@H]2O[N+](=O)[O-], the Potency was “inactive”.
With CCC(=O)O[C@@H]1C=C2CCC3C(CCC4(C)C3CC[C@@H]4OC(=O)CC)C2CC1 (stereo not given in full) the Potency was “inactive”.
In the case of COc1ccc(C(O)(c2cncnc2)C2CC2)cc1 (stereo not given), the Potency was “inactive”.
In the case of CC(C)(c1ccccc1)c1cc(-n2nc3ccccc3n2)c(O)c(C(C)(C)c2ccccc2)c1, the Potency was “inactive”.
In the case of CCCN(CCOc1c(Cl)cc(Cl)cc1Cl)C(=O)n1ccnc1, the Potency was 19.9 µM (active) and 27.5 µM (active).
In the case of c1ccc2c(c1)sc1ccccc12, the Potency was “inactive”.
With c1ccc2c(c1)-c1cccc3cccc-2c13 the Potency was “inactive”.
In the case of O=C(NCNC(=O)NC1C(=O)NC(=O)N1CO)NC1C(=O)NC(=O)N1CO (stereo not given), the Potency was “inactive”.
For CC(Cc1ccccc1)NCc1ccccc1Cl (stereo not given), the Potency was “inactive”.
With O=C1c2ccccc2C(=O)N1SC(Cl)(Cl)Cl the Potency was 6.82 µM (active) and 6.92 µM (active).
With CC(Oc1cccc(Cl)c1)C(=O)O (stereo not given) the Potency was “inactive”.
For CCOC(=O)c1cn2nc(OP(=S)(OCC)OCC)cc2nc1C, the Potency was 13.8 µM (active).
For COC1CC(=C(c2cccs2)c2cccs2)C[N+](C)(C)C1 (stereo not given), the Potency was “inactive”.
In the case of CCCC(C)(COC(N)=O)COC(=O)NC(C)C (stereo not given), the Potency was “inactive”.
In the case of C[N+]1(CCF)[C@@H]2CC[C@H]1CC(OC(=O)C(O)(c1ccccc1)c1ccccc1)C2 (stereo not given in full), the Potency was “inactive”.
For SCc1ccccc1, the Potency was “inactive”.
